Experimental data: PubChem BioAssay AID504583 (Broad Institute, 2011)
Results with a measured potency or affinity are listed apart. Inconclusive results are not listed. The source made the active and inactive calls.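 The calls were made as follows: active = lowers substrate conversion with a fitted half-maximal potency at most ten times the top dose, in every run; inconclusive = runs disagree, or flat weak or poorly fitted curves; inactive = every run inactive, flat, weak or opposite direction.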

target: cAMP-dependent protein kinase catalytic subunit alpha (Homo sapiens) (UniProt P17612); test: PKA catalytic subunit inhibitors, dose response, biochemical, Caliper mobility shift, dry powder samples (AID 504583); details: recombinant PKA, Caliper peptide phosphorylation % conversion; series mostly up to 10 µM; % substrate conversion (lower = inhibition): at the top concentration

% substrate conversion (lower = inhibition), inactive:
CCOc1ccccc1C(=O)Nc1cc(Cl)ccc1O 34.3%, CC(C)n1cnc2c(Nc3cccc(Cl)c3)nc(NCCO)nc21 29.7%, COc1cc(N2CCC(O)CC2)ccc1Nc1ncc2c(n1)N1CCc3cccc(c31)C(=O)N2C 29.5%, COc1cc(N2CCC(N3CCN(C)CC3)CC2)ccc1Nc1ncc2c(n1)N1CCC[C@H]1CC(=O)N2C 29.8%, COc1cc(N2CCN(C)CC2)ccc1Nc1ncc2c(n1)N(C1CCCC1)C(C)CC(=O)N2C (centres undefined) 28.5%, COc1cc(N2CCC(N3CCN(C)CC3)CC2)ccc1Nc1ncc2c(n1)N(C1CCCC1)C(C)CC(=O)N2C (centres undefined) 26.4%, Oc1ccc(Nc2nc(-c3ccccc3O)nc3ccccc23)cc1 26.3%, COc1cc(C(=O)N2CCC(N3CCN(C)CC3)CC2)ccc1Nc1ncc2c(n1)N(C)c1ccccc1C(=O)N2C 27.9%, O=C1NCCCc2c1oc1ccc(O)cc21 27.7%, COc1cc(/C=N/n2c(-c3ccccc3)n[nH]c2=S)ccc1O 31.8%, COc1cc(/C=C2\SC(=Nc3ccccc3OC)NC2=O)ccc1O 23.2%, O=C(Nc1ccccc1-c1ccccc1)c1ccc(Br)o1 30.1%, CCCn1c(NC(=O)c2cccc(S(=O)(=O)N3CCCC3)c2)nc2ccccc21 26.1%, O=C1NC(=NCc2ccccc2)S/C1=C/c1ccc(O)cc1 27.7%, Cc1ncc(/C=C2\C(=O)Nc3ccccc32)[nH]1 26.6%, CC(=O)N(C)c1ccc(N=Cc2c(O)ccc3ccccc23)cc1 32.2%, CN1CCN(c2ccc(Nc3ncc4c(n3)N(C)c3ccccc3C(=O)N4C)cc2)CC1 27.9%, COc1cc(N2CCN(C)CC2)ccc1Nc1ncc2c(n1)N1CCC[C@H]1CC(=O)N2C 30.5%, COc1cc(/C=C2\SC(N)=NC2=O)ccc1O 30.5%, COc1cc(N2CCN(C)CC2)ccc1Nc1ncc2c(n1)N(C)c1ccccc1C(=O)N2C 29.4%, COc1cc(C(=O)NC2CCN(C)CC2)ccc1Nc1ncc2c(n1)N(C1CCC(O)CC1)CCC(=O)N2C (centres undefined) 31.3%, COc1cc(N2CCN(C)CC2)ccc1Nc1ncc2c(n1)N(C)c1sccc1C(=O)N2C 28.3%, CC(Oc1ccc2c(c1)c1ccnc3c4ccccc4c(=O)n2c13)C(=O)NCCN1CCOCC1 (centres undefined) 35.1%, O=C(Nc1ccccc1-c1nc2ccccc2[nH]c1=O)c1cccs1 28.3%
